Data as given in PubChem BioAssay (EPA / NIEHS).
“And” between values parts separate entries of the source, which are not always exact repeats. Identical values can stand only once. Some structures have more than one record in an assay (separate samples or runs), and their calls can disagree. The source made the active and inactive calls. Rule for the calls: active = hit-call score of the fitted dose curve at least 0.9, where 1 is the maximum; inactive = score below 0.9.

What was measured:
[1] = read-out: Tissue Factor, F3 (gene 2152); experiment: BSK_CASM3C_TissueFactor: BioMAP Diversity Plus: CASM3C Assay for Tissue Factor Biomarker Activity (AID 2283052); settings: primary human coronary artery smooth muscle cells; actives raise or lower the signal;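 note: cell surface tissue factor protein level read by ELISA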
[2] = read-out: Interferon-gamma inducible Protein 10 (IP10), CXCL10 (gene 3627); experiment: BSK_hDFCGF_IP10: BioMAP Diversity Plus: hDFCGF Assay for Interferon-gamma inducible Protein 10 (IP10) Biomarker Activity (AID 2283053); settings: primary human foreskin fibroblasts; actives raise or lower the signal
Procedure, shortened: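 Primary human foreskin fibroblasts exposed to chemicals for 24 h. IP-10 measured by ELISA; changes fitted bidirectionally against DMSO baseline.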

[3] = read-out: Urokinase-type plasminogen activator receptor (uPAR), PLAUR (gene 5329); experiment: BSK_CASM3C_uPAR: BioMAP Diversity Plus: CASM3C Assay for Urokinase-type plasminogen activator receptor (uPAR) Biomarker Activity (AID 2283054); settings: primary human coronary artery smooth muscle cells; actives raise or lower the signal;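 note: cell-surface uPAR protein level quantified by ELISA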
[4] = read-out: Vascular cell adhesion molecule 1 (VCAM1), VCAM1 (gene 7412); experiment: BSK_CASM3C_VCAM1: BioMAP Diversity Plus: CASM3C Assay for Vascular cell adhesion molecule 1 (VCAM1) Biomarker Activity (AID 2283055); settings: primary human coronary artery smooth muscle cells; actives raise or lower the signal;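 note: VCAM-1 protein level quantified by ELISA on the cells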
[5] = read-out: Collagen III, COL3A1 (gene 1281); experiment: BSK_hDFCGF_CollagenIII: BioMAP Diversity Plus: hDFCGF Assay for Collagen III Biomarker Activity (AID 2283056); settings: primary human foreskin fibroblasts; actives raise or lower the signal
Procedure, shortened: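 Human foreskin fibroblast primary cultures sampled 24 h after dosing; Collagen III quantified by ELISA. Signal fitted bidirectionally against DMSO baseline.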

[6] = read-out: Epidermal growth factor receptor (EGFR), EGFR (gene 1956); experiment: BSK_hDFCGF_EGFR: BioMAP Diversity Plus: hDFCGF Assay for Epidermal growth factor receptor (EGFR) Biomarker Activity (AID 2283057); settings: primary human foreskin fibroblasts; actives raise or lower the signal
Procedure, shortened: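 Primary human foreskin fibroblasts (hDFCGF system), sampled 24 h after dosing; EGFR quantified by ELISA. Bidirectional fit relative to DMSO baseline; SRB total-protein staining in parallel cultures for cytotoxicity.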

[7] = read-out: Interleukin-8 (IL8), CXCL8 (gene 3576); experiment: BSK_hDFCGF_IL8: BioMAP Diversity Plus: hDFCGF Assay for Interleukin-8 (IL8) Biomarker Activity (AID 2283058); settings: primary human foreskin fibroblasts; actives raise or lower the signal
Procedure, shortened: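 Primary human foreskin fibroblasts (hDFCGF system) dosed with chemical; IL-8 measured by ELISA 24 hours later. Bidirectional curve fitting relative to DMSO baseline; cytotoxicity tracked in parallel cultures by SRB total protein staining.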

[8] = BSK_hDFCGF_Proliferation: Cell Proliferation Assessment in the BioMAP Diversity Plus: hDFCGF Assay (AID 2283059); settings: primary human foreskin fibroblasts;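 note: curves fitted for both rise and fall of signal versus DMSO baseline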
Procedure, shortened: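 Steps: dose primary human dermal fibroblasts (foreskin); […] fix in 10% TCA; stain with 0.1% SRB; read 560 nm; fit gain or loss of signal against DMSO.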

[9] = read-out: Macrophage colony-stimulating factor (MCSF), CSF1 (gene 1435); experiment: BSK_hDFCGF_MCSF: BioMAP Diversity Plus: hDFCGF Assay for Macrophage colony-stimulating factor (MCSF) Biomarker Activity (AID 2283060); settings: primary human foreskin fibroblasts; actives raise or lower the signal
Procedure, shortened: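 Human foreskin fibroblast primary cultures; M-CSF measured by ELISA 24 hours after chemical dosing. Bidirectional fitting relative to DMSO, with overt cytotoxicity tracked by parallel SRB total-protein staining (0.1% SRB, 10% TCA fixation, 560 nm).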

[10] = BSK_hDFCGF_SRB: Viability Assessment in the BioMAP Diversity Plus: hDFCGF Assay (AID 2283061); settings: primary human foreskin fibroblasts;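 note: cells exposed to compound for 24 h before the read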
Procedure, shortened: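 Human foreskin fibroblasts in 96-well plates were treated 24 h. Total protein was measured by 0.1% SRB staining after 10% TCA fixation, read at 560 nm. Data were fitted bidirectionally against DMSO.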

[11] = read-out: Monokine induced gamma interferon (MIG), CXCL9 (gene 4283); experiment: BSK_hDFCGF_MIG: BioMAP Diversity Plus: hDFCGF Assay for Monokine induced gamma interferon (MIG) Biomarker Activity (AID 2283063); settings: primary human foreskin fibroblasts; actives raise or lower the signal
Procedure, shortened: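 MIG/CXCL9 measured by ELISA 24 h after dosing primary human skin fibroblasts. Activity fitted in both directions against DMSO controls. Cytotoxicity was checked in parallel cultures by SRB staining read at 560 nm.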

[12] = read-out: Matrix Metallopeptidase 1 (MMP1), MMP1 (gene 4312); experiment: BSK_hDFCGF_MMP1: BioMAP Diversity Plus: hDFCGF Assay for Matrix Metallopeptidase 1 (MMP1) Biomarker Activity (AID 2283064); settings: primary human foreskin fibroblasts; actives raise or lower the signal
Procedure, shortened: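 Primary human foreskin fibroblasts in the hDFCGF system were dosed with test chemical, and MMP1 was measured by ELISA 24 h later. Values come from bidirectional curve fitting against the DMSO baseline.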

[13] = read-out: Vascular cell adhesion molecule 1 (VCAM1), VCAM1 (gene 7412); experiment: BSK_hDFCGF_VCAM1: BioMAP Diversity Plus: hDFCGF Assay for Vascular cell adhesion molecule 1 (VCAM1) Biomarker Activity (AID 2283065); settings: primary human foreskin fibroblasts; actives raise or lower the signal;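 for AC50: VCAM-1 protein level quantified by ELISA after 24 h chemical exposure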
Procedure, shortened: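 Human foreskin fibroblast primary cells dosed with chemical, VCAM-1 measured by ELISA at 24 h. Bidirectional curve fitting relative to DMSO as negative control/baseline.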

[14] = read-out: Plasminogen activator inhibitor-1 (PAI1), SERPINE1 (gene 5054); experiment: BSK_hDFCGF_PAI1: BioMAP Diversity Plus: hDFCGF Assay for Plasminogen activator inhibitor-1 (PAI1) Biomarker Activity (AID 2283066); settings: primary human foreskin fibroblasts; actives raise or lower the signal
Procedure, shortened: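 Human foreskin fibroblast primary cells, 24 h chemical exposure; PAI-1 measured by ELISA. Bidirectional fitting relative to DMSO; parallel cultures stained with SRB for total protein to flag overt cytotoxicity.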

[15] = read-out: Intercellular Adhesion Molecule 1 (ICAM1), ICAM1 (gene 3383); experiment: BSK_KF3CT_ICAM1: BioMAP Diversity Plus: KF3CT Assay for Intercellular Adhesion Molecule 1 (ICAM1) Biomarker Activity (AID 2283067); settings: primary human keratinocytes with fibroblasts; actives raise or lower the signal
Procedure, shortened: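 Human keratinocyte–foreskin fibroblast co-culture was treated for 24 h. Cell-surface ICAM-1 was quantified by ELISA, fitted bidirectionally relative to DMSO. Cytotoxicity was checked in parallel cultures by SRB total-protein staining.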

[16] = read-out: Interferon-gamma inducible Protein 10 (IP10), CXCL10 (gene 3627); experiment: BSK_KF3CT_IP10: BioMAP Diversity Plus: KF3CT Assay for Interferon-gamma inducible Protein 10 (IP10) Biomarker Activity (AID 2283068); settings: primary human keratinocytes with fibroblasts; actives raise or lower the signal
Procedure, shortened: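 KF3CT co-culture (keratinocytes + foreskin fibroblasts), 24 h compound, IP-10 by ELISA; bidirectional fit vs DMSO baseline.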

[17] = BSK_KF3CT_SRB: Viability Assessment in the BioMAP Diversity Plus: KF3CT Assay (AID 2283069); settings: primary human keratinocytes with fibroblasts;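 note: total protein by sulforhodamine B staining as a cytotoxicity measure; read 24 h after compound addition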
Procedure, shortened: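 Human primary keratinocyte plus foreskin fibroblast co-culture exposed to chemicals for 24 h. Total protein measured by 0.1% sulforhodamine B staining after 10% TCA fixation, read at 560 nm; bidirectional fitting versus DMSO baseline.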

[18] = read-out: Interleukin-1 alpha (IL1a), IL1A (gene 3552); experiment: BSK_KF3CT_IL1a: BioMAP Diversity Plus: KF3CT Assay for Interleukin-1 alpha (IL1a) Biomarker Activity (AID 2283070); settings: primary human keratinocytes with fibroblasts; actives raise or lower the signal
Procedure, shortened: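 Human keratinocyte plus foreskin fibroblast primary co-culture, sampled 24 h after chemical dosing. IL-1a measured by ELISA; responses fitted bidirectionally against DMSO baseline (negative control), so gain or loss of signal both count.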

[19] = read-out: TIMP metallopeptidase inhibitor 2 (TIMP2), TIMP2 (gene 7077); experiment: BSK_KF3CT_TIMP2: BioMAP Diversity Plus: KF3CT Assay for TIMP metallopeptidase inhibitor 2 (TIMP2) Biomarker Activity (AID 2283071); settings: primary human keratinocytes with fibroblasts; actives raise or lower the signal
Procedure, shortened: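 Co-culture of human primary keratinocytes and foreskin fibroblasts, measured 24 h after chemical dosing. TIMP-2 quantified by ELISA and fitted in both directions relative to DMSO. Cytotoxicity checked in parallel cultures by SRB total-protein staining.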

[20] = read-out: TIMP metallopeptidase inhibitor 1 (TIMP1), TIMP1 (gene 7076); experiment: BSK_hDFCGF_TIMP1: BioMAP Diversity Plus: hDFCGF Assay for TIMP metallopeptidase inhibitor 1 (TIMP1) Biomarker Activity (AID 2283062); settings: primary human foreskin fibroblasts; actives raise or lower the signal
Procedure, shortened: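 Human foreskin fibroblast primary cultures dosed for 24 h; secreted/surface TIMP-1 quantified by ELISA. Bidirectional curve fitting against DMSO baseline; cytotoxicity tracked in parallel cultures by SRB total-protein staining.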

Measured: AC50

CCN(CC)C(=O)N(CC)CC
not listed: [20]
inactive: all other assays above

C=C(C)[C@H]1CC=C(C)C(=O)C1
inactive: all assays above

C1=CC2C3C=CC(C3)C2C1 (centres undefined)
inactive: all assays above

CC(C)(C)CC(C)(C)c1ccc(OCCOCC[N+](C)(C)Cc2ccccc2)cc1
inactive: [6]
active: [1] 5 µM | [2] 8.05 µM | [3] 7.34 µM | [4] 8.31 µM | [5] 2.22 µM | [7] 5 µM | [8] 0.496 µM | [9] 6.64 µM | [10] 6.6 µM | [11] 7.5 µM | [12] 5 µM | [13] 6.9 µM | [14] 5 µM | [15] 9.07 µM | [16] 7.61 µM | [17] 6.61 µM | [18] 8.08 µM | [19] 2.26 µM

O=C(Nc1ccc2c(O)c(N=Nc3ccc(N=Nc4ccc(S(=O)(=O)O)cc4)cc3)c(S(=O)(=O)O)cc2c1)c1ccccc1
active: [2] 25.5 µM and 36.2 µM | [9] 30.8 µM and 29.3 µM | [10] 35.3 µM | [11] 23.6 µM | [13] 15.1 µM
inactive: [1] | [3] | [4] | [5] | [6] | [7] | [8] | [11] | [12] | [13] | [14] | [15] | [16] | [17] | [18] | [19]
